Reference: PubChem BioAssay AID435019 (Southern Research Specialized Biocontainment Screening …, 2010)
Screen size: about 2,300 compounds; about 1,200 (52%) were called active. The rule behind the calls is not given here. So high a share suggests a set chosen from earlier hits. The list shows a part of the results. Results with a measured potency or affinity are listed apart.

Assay: mammalian cell cytotoxicity, dose response, cytotoxicity control for M. tuberculosis inhibitor project (AID 435019);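 note: lower values mean fewer viable cells so more cytotoxicity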
Settings: cytotoxicity counter-screen; series mostly up to 40 µM
For `CN(C)S(=O)(=O)c1cccc(NC(=O)CCc2nc3sc4c(c3c(=O)[nH]2)CCCC4)c1`, the outcome was “inactive”. For `Cc1cc(OCc2nc3ccccc3s2)ccc1N`, the outcome was “inactive”. For `CCCC(=O)OCCNc1cc(SCCC(=O)OC)c2nonc2c1[N+](=O)[O-]`, the outcome was “inactive”. For `CCOC(=O)c1nn(-c2ccc(C)c(C)c2)cc1O`, the outcome was “inactive”. For `CCn1cc(Br)c(C(=O)Nc2ccc(C(=O)OC(C)C)cc2)n1`, the outcome was “inactive”. In the case of `C=CC[N@@+]12CC[C@]34c5ccccc5N5/C=C6\C7N(/C=C(\C53)[C@@H](C[C@@H]41)/C(=C/CO)C2)c1ccccc1[C@@]71CC[N@@+]2(CC=C)C/C(=C\CO)[C@@H]6C[C@@H]12` (some centres undefined), the outcome is reported as “inactive”. For `Cc1cccc(C(=O)OCC(=O)N2CCc3ccccc3C2)c1O`, the outcome was “inactive”. With `CC(C)c1ccc2[nH]c(O)c(N=NC(=O)c3ccc(CSc4nncn4C)cc3)c2c1` the outcome was “inactive”. In the case of `COC(=O)N/N=C/c1c[n+]([O-])c2ccccc2[n+]1[O-]`, the outcome is reported as “inactive”. With `N[C@@H](CCl)C(=O)O` the outcome was “inactive”. With `Cc1ccc(NC(=O)C2=C(O)CCn3c2nc2ccccc23)cc1` the outcome was “inactive”. For `O=C(CSc1nc2ccccc2c(=O)[nH]1)NCc1ccc(Cl)cc1`, the outcome was “inactive”. In the case of `CC(C)NC(=O)c1onc(CSc2ccc(F)c(F)c2)c1C(=O)O`, the outcome is reported as “inactive”. For `CCN(Cc1ccncc1)Cc1nc(-c2ccc(C(=O)OC)cc2)no1`, the outcome was “inactive”. In the case of `Cc1ccc(-c2noc(-c3cc4ccccc4oc3=O)n2)cc1`, the outcome is reported as “inactive”. With `COc1ccc(-c2oc3cccnc3c2/C=C/c2ccc(OC)c(OC)c2)cc1` the outcome was “inactive”. With `O=C(NCC1CC1)c1cc([N+](=O)[O-])cc([N+](=O)[O-])c1` the outcome was “inactive”. In the case of `CCOc1cc(C=O)cc(N=Nc2cccc([N+](=O)[O-])c2)c1O`, the outcome is reported as “inactive”. With `N/C(=N\OC(=O)CCC1CCCC1)c1cccc([N+](=O)[O-])c1` the outcome was “inactive”. In the case of `CCOC(=O)c1ccc(N=Cc2c(O)c3ccccc3oc2=O)cc1`, the outcome is reported as “inactive”. In the case of `CCOC(=O)/C(=N\Nc1ccc(Br)cc1)N1CC(C)OC(C)C1` (centres undefined), the outcome is reported as “inactive”. For `CC(C)(C)c1ccc(OCCC(=O)OCC(=O)NC(=O)NC2CCCC2)cc1`, the outcome was “inactive”. In the case of `CC(OC(=O)CCN=C1NS(=O)(=O)c2ccccc21)C(=O)Nc1ccc(F)c(F)c1F` (centres undefined), the outcome is reported as “inactive”. With `Nc1cnccc1C(=O)O` the outcome was “inactive”. In the case of `O=C1CC(Nc2ccc3ccccc3c2)C(=O)N1Cc1ccccc1` (centres undefined), the outcome is reported as “inactive”. For `Cc1c(C(=O)Oc2cccc3ccccc23)cnn1-c1ccccc1`, the outcome was “inactive”. In the case of `CC(=NCc1ccc2c(c1)OCO2)C1=C(O)c2ccccc2C1=O`, the outcome is reported as “inactive”. In the case of `CCOC(=O)C1=C(C)Nc2nc(SCC(=O)OC)nn2C1c1cc(F)cc(F)c1` (centres undefined), the outcome is reported as “inactive”. For `CC(=O)Oc1ccc(/C=N\NC(=O)c2cc3c(ccc4ccccc43)o2)cc1`, the outcome was “inactive”. With `COc1ccc(NC(=O)ON=C2c3ccccc3-c3ccccc32)cc1` the outcome was “inactive”. With `COC(=O)Cc1ccc(NC(=S)Nc2ccccn2)cc1` the outcome was “inactive”. With `Nc1ccc(N=Nc2ccccc2)c2cccnc12` the outcome was “inactive”. For `O=C(Nc1cccc(C(F)(F)F)c1)c1ccc2nc(-c3ccco3)c(-c3ccco3)nc2c1`, the outcome was “inactive”. In the case of `Nc1cccc(-c2cc3ccccc3oc2=O)c1`, the outcome is reported as “inactive”. With `CCOC(=O)c1sc(C)c2c(=O)n(CC(=O)c3ccc(Br)cc3)nnc12` the outcome was “inactive”. With `NC(N)=Nc1nc(-c2ccccc2)c2ccccc2n1` the outcome was “inactive”. With `CCOC(=O)Cn1nc(-c2ccccc2)nc1-c1ccccc1` the outcome was “inactive”. In the case of `CCOC(=O)c1ccc(N=Cc2nc3ccccc3n2C)cc1`, the outcome is reported as “inactive”. With `CCOc1cc(/C=N/Nc2nc(Nc3ccccc3)nc(N3CCCCC3)n2)ccc1OCC(=O)O` the outcome was “inactive”. With `COC(=O)[C@@H](NC(=O)c1cc(COc2cncc(Cl)c2)on1)c1ccccc1` the outcome was “inactive”. For `O=C(N/N=C\c1ccc[nH]1)c1cncc(Br)c1`, the outcome was “inactive”. With `O=C(O)C1CC=CCC1C(=O)NNc1ccccc1` (centres undefined) the outcome was “inactive”. For `O=c1oc2ccccc2c(Nc2ccccc2O)c1[N+](=O)[O-]`, the outcome was “inactive”. With `COc1ccc(NC(=O)C2C3C=CC(O3)C2C(=O)NCc2cccnc2)cc1` (centres undefined) the outcome was “inactive”. With `CCCC(O)(CCC)C(=O)NNc1ccc(C)cc1` the outcome was “inactive”. With `CCc1nnc(NC(=O)CN2CCN(c3nc(-c4ccccc4)cs3)CC2)s1` the outcome was “inactive”. With `c1ccc2nc(-c3ccc(-n4ccnc4)cc3)ccc2c1` the outcome was “inactive”. For `CCOC(=O)c1c(-c2ccc(OC)cc2)csc1NC(=O)CNCc1ccco1`, the outcome was “inactive”. For `CCCCOc1ccc(C(=O)Oc2ccc(C)nc2)cc1`, the outcome was “inactive”. In the case of `O=c1[nH][nH]cc1C=Nc1ccc(Oc2ccccc2)cc1`, the outcome is reported as “inactive”. For `CN(c1ccccc1)S(=O)(=O)c1cccc(C(=O)NCc2ccccc2CN2CCCC2)c1`, the outcome was “inactive”. In the case of `CN1C(=O)N(C)c2ccc(C=O)c3cccc1c23`, the outcome is reported as “inactive”. For `COc1cc2[nH]c(Cl)c([N+](=O)[O-])c2cc1OC`, the outcome was “inactive”. For `Cc1ccc(C)c(NC(CC(=O)c2ccccc2)C(=O)OCC(=O)c2cccs2)c1` (centres undefined), the outcome was “inactive”. For `CCOc1ccc(NCc2cccn2-c2nnc(N3CCC(C(=O)NCCCN4C(C)CCCC4C)CC3)s2)cc1` (centres undefined), the outcome was “inactive”. In the case of `O=C(CSc1nnc(-c2cccs2)o1)NCC1CN(Cc2ccccc2)CCO1` (centres undefined), the outcome is reported as “inactive”. With `Nc1cc(=O)[nH]c(SCc2csc(-c3ccccc3)n2)n1` the outcome was “inactive”. In the case of `CCOC(=O)c1cc(-c2ccc(N3CCOCC3)cc2)nn1-c1ccccc1`, the outcome is reported as “inactive”. In the case of `CCCOc1cccc(C(=O)NC(=S)Nc2ccc(N3CCN(C)CC3)cc2)c1`, the outcome is reported as “inactive”. For `CCOC(=O)CNC(=O)C(Cc1ccccc1)NC(=O)OCc1ccccc1` (centres undefined), the outcome was “inactive”. With `COc1ccc(-c2cc(C3CCN(C(=O)OC(C)(C)C)CC3)[nH]n2)cc1` the outcome was “inactive”. For `CCCCCc1ccc(-c2cn(Cc3cccc(OC)c3)nn2)cc1`, the outcome was “inactive”. In the case of `COc1ccc(C(=O)OCCNC(=O)c2c(Cl)nc3ccccn23)cc1`, the outcome is reported as “inactive”. In the case of `CCOC(=O)c1sc2nc3n(c(=O)c2c1C)CCC(C)CC3` (centres undefined), the outcome is reported as “inactive”. In the case of `COc1ccccc1NC(=O)C(C)OC(=O)/C=C/c1ccc2ccccc2n1` (centres undefined), the outcome is reported as “inactive”. In the case of `CC(OC(=O)c1cc(Cl)ccc1[N+](=O)[O-])C(=O)NC(C)c1ccc(F)cc1` (centres undefined), the outcome is reported as “inactive”. In the case of `Cn1c(=O)c2cc(NCc3ccccc3)nnc2n(C)c1=O`, the outcome is reported as “inactive”. With `Cn1c(=O)n(Cc2ccccc2)c(=O)c2c1nc1n2CCCN1C1CCCCC1` the outcome was “inactive”. With `Cc1nn(-c2ccccn2)c2c1-c1nc(N3CCOCC3)ncc1CC2` the outcome was “inactive”.
